This passage reports Potency results from PubChem BioAssay (Tox21).

Records with an inconclusive call do not appear. Entries that show only a call come without a potency. Calls of active or inactive are those of the source. Calls come from the whole dose curve; as a rule, active = well fitted activation curve with a large enough effect in the repeat runs; inconclusive = weak or mixed curves; inactive = flat fitted curve, though single readings scatter.
Potency is the fitted concentration of half-maximal effect.

A short description of this test: A CellTox Green Cytotoxicity Assay to monitor cytotoxicity in HepG2 cells - 24 hour (AID 1224878). Note: nearly all actives have a fitted effect of over 45% in size. To be noted: CellTox Green fluorescence; series mostly up to 76.8 µM. The text has this:
National Center for Advancing Translational Sciences [NCATS]
NIH Chemical Genomics Center [NCGC]
U.S. Environmental Protection Agency [EPA]
National Institutes of Environmental Health Sciences [NIEHS]
National Toxicology Program [NTP]
Cell-based models are critical for drug discovery. Determining the natural cytotoxic effects resulting from test compounds is an essential research activity. A CellTox Green Cytotoxicity Assay to monitor cytotoxicity in real time of continues cell culture during 40 hours of the compound treatment was used to screen Tox21 10K library compounds in HepG2 cells. CellTox Green Cytotoxicity Assay is a nonlytic, homogeneous, biofluorescent method to measure cytotoxicity in cell culture after experimental manipulation. The assay system uses a proprietary asymmetric cyanine dye that is excluded from viable cells but preferentially stains the dead cell's DNA. […] Viable cells produce no appreciable increases in fluorescence. Therefore, the fluorescence signal produced by the binding interaction with dead cell DNA is proportional to cytotoxicity.
The mixture of HepG2 cell suspension and reagents were dispensed at 600cells/6 ul/well in 1536-well tissue culture treated black solid bottom plates using a Multidrop dispenser. After the assay plates were incubated at a 37 C/5% CO2 incubator for 5 hours, 23 nL of compounds dissolved in DMSO, positive and negative controls was transferred to the assay plate by a pintool work station. The plates were incubated at 37 C for 40 hours. The fluorescence intensity were measured at 0h, 8h, 16h, 24h, 32h and 40h time points using ViewLux plate reader during compound treatment.
In the case of `CCC(C)OC(=O)N1CCCCC1CCO` (stereo not given), the Potency entry is “inactive”.
For `CC(=O)O[C@H](CC(=O)[O-])C[N+](C)(C)C`, the Potency entry was “inactive”.
Regarding `Nc1ccn(C2CO[C@H](CO)O2)c(=O)n1` (stereo not given in full), the Potency was 6.74 µM (active).
Turning to `Cc1nc(-c2ccc(OCC(C)C)c(C#N)c2)sc1C(=O)O`, the Potency entry was “inactive”.
For the compound `CCCCNc1ccccc1`, the Potency entry is “inactive”.
The value for `CC1CCN(CCCC(=O)c2ccc(F)cc2)CC1` was “inactive”; that for `Cc1ncc(CSSCc2cnc(C)c(O)c2CO)c(CO)c1O` was “inactive”.
With `C#CC(C)(O)CC(C)C` (stereo not given), the Potency result is “inactive”.
With `COC(=O)C1=C(C)NC(C)=C(C(=O)OCC(C)=O)C1c1ccccc1[N+](=O)[O-]` (stereo not given), the Potency result was “inactive”.
Take `O=[N+]([O-])c1ccc(CCO)cc1`: the Potency entry is “inactive”.
As for `O=C1OC(=O)c2cc([N+](=O)[O-])ccc21`, the entry is “inactive”; as for `C=C[Si](OC)(OC)OC`, “inactive”.
As for `CC(C)c1ccc2oc3nc(N)c(C(=O)O)cc3c(=O)c2c1`, the entry is “inactive”; as for `OCCN1C[C@H](O)[C@@H](O)[C@H](O)[C@H]1CO`, “inactive”.
The value for `Cc1onc(-c2ccccc2)c1-c1ccc(S(N)(=O)=O)cc1` was “inactive”.
Take `NC(=O)Nc1nc2ccccc2[nH]1`: the Potency result was “inactive”.
The value for `O=S(=O)(c1cccc2cnccc12)N1CCCNCC1` was “inactive”; that for `CC(C)(O)Cc1ccccc1` was “inactive”.
In the case of `NC(CS)C(=O)O` (stereo not given), the Potency result was “inactive”.
As to `CCN(CC)C(=O)c1ccc(O)c(OC)c1`, the Potency result is “inactive”.
In the case of `CN(C)C(=O)C(CCN1CCC(O)(c2ccc(Cl)cc2)CC1)(c1ccccc1)c1ccccc1`, the Potency is 15.1 µM (active).
As for `CNC(=O)c1c(I)c(NC(=O)CCCCC(=O)Nc2c(I)c(C(=O)O)c(I)c(C(=O)NC)c2I)c(I)c(C(=O)O)c1I`, the entry is “inactive”; as for `CC(C)N1C(=O)c2ccccc2C1=O`, “inactive”.
In the case of `CCCOCC(C)OCC(C)O` (stereo not given), the Potency result was “inactive”.
Take `C=C(C)C(=O)NCCCN(C)C`: the Potency entry was “inactive”.
The value for `C=C(C)C(=O)NCCC[N+](C)(C)C` was “inactive”; that for `COc1cc(O)cc(O)c1` was “inactive”; that for `CC(C)CCOC(=O)CC(C)C` was “inactive”.
The value for `CN(C)C(=O)Nc1ccccc1` was “inactive”; that for `C=CCn1c(=O)n([C@@H]2O[C@H](CO)[C@@H](O)[C@H]2O)c2nc(N)[nH]c(=O)c21` was “inactive”; that for `NS(=O)(=O)c1cc2c(cc1Cl)NC(CSCc1ccccc1)=NS2(=O)=O` was “inactive”.
With `NS(=O)(=O)c1cc(C2(O)NC(=O)c3ccccc32)ccc1Cl` (stereo not given), the Potency entry was “inactive”.
As for `OC/C=C/c1ccccc1`, the entry is “inactive”.
With `Cc1ccc(N)cc1[N+](=O)[O-]`, the Potency entry was “inactive”.
On to `CCCCOCC(C)OCC(C)O` (stereo not given), for which the Potency entry was “inactive”.
Consider `CC(C)(C)N(CCO)CCO`, for which the Potency result was “inactive”.
Regarding `O=C1C(CCS(=O)c2ccccc2)C(=O)N(c2ccccc2)N1c1ccccc1` (stereo not given), the Potency result is “inactive”.
As for `COC(C(=O)O)c1ccccc1` (stereo not given), the entry is “inactive”; as for `CC(=O)NC(Cc1ccccc1)C(=O)O` (stereo not given), “inactive”.
For the compound `Cc1c(C)n(CCN(C)C)c2ccc(C(=O)OCCN(C)C)cc12`, the Potency result was “inactive”.
